# Reference: article PMC5540273 (PLoS ONE, 2017)
# System: T1, LKB1
# T1 construct: gene STK11
# Conditions: concentration: 1 μM, replicates: in singlicate; n = 1
# 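Note: KINOMEscan kinase panel screen.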
row,Compound,%Inh [%]
1,Nc1ncnc2c1nc(-c1ccccc1)n2-c1ccccc1 [SKF-97293],60
2,CC(=O)Nc1nc2cnc(Nc3cc(NC(=O)c4cccc(C5(C#N)CC5)c4Cl)ccc3C)nc2s1,0
3,c1ccc(Oc2ccc(Nc3ccnc4cc(-c5ccc(CNCCN6CCOCC6)o5)ccc34)cc2)nc1 [GW567145],20
4,Cn1cc(-c2[nH]c3cc(NC(=O)[C@H](N)C4CCCCC4)cc4c3c2C=NNC4=O)cn1,94.3
5,CC(C)c1nc(-c2cccc(NS(=O)(=O)c3c(F)cccc3F)c2F)c(-c2ccnc(Nc3ccc(N4CCOCC4)nc3)n2)s1 [GSK2008607],9
6,COc1cc(Nc2nccc(-c3c(-c4cccc(NC(=O)c5c(F)cccc5F)c4)nn4ccccc34)n2)cc(OC)c1OC [GSK323521],0
7,COc1cc(Nc2nccc(N3CCC(NC(=O)c4cc5ccccc5s4)C3)n2)cc(OC)c1OC (stereo not shown) [GSK1379760],14
8,Fc1ccc(-c2ncn(C3CCNCC3)c2-c2ccnc(Oc3ccc(-c4ccccc4)cc3)n2)cc1 [SB-245391],0
9,COc1cc2c(cc1OCCN1CCNCC1)ncc1c3ccc(C#N)cc3[nH]c21,15
10,Cl.Cl.NCC(NCc1ccc(-c2ccnc3[nH]ccc23)s1)c1ccccc1 (stereo not shown) [GSK1321565],82
11,O=c1[nH]cc(-c2ccc(N3CCOCC3)cc2)c2sc(-c3cn[nH]c3)cc12 [GSK2276055],0
12,O=C(Nc1cccc(-c2nn3ccccc3c2-c2ccnc(Nc3cccc(F)c3)n2)c1)c1c(F)ccc(F)c1Cl [GSK357952],0
13,COC(=O)Nc1nc2cc(Oc3ccc(NC(=O)Nc4cc(C(F)(F)F)ccc4F)cn3)ccc2[nH]1.Cl.Cl [GW681170],11
14,COCCOCCOc1cc2ncc3c4ccc(C#N)cc4[nH]c3c2cc1OC,15
15,c1ccc(-c2n[nH]cc2Nc2ccnc3ccccc23)nc1 [GW694077],94
16,C[C@@H](Oc1cc(-n2cnc3cc(-c4ccnc(NCCS(C)(=O)=O)c4)ccc32)sc1C(N)=O)c1ccccc1Cl [GSK907232],0
17,CN1CCN(CCCNc2nccc(-c3c(-c4ccc(F)cc4)nn4cc(C(F)(F)F)ccc34)n2)CC1 [GW621581],5
18,Oc1cc(Nc2ccnc3cc(I)ccc23)ccc1F [GW552771],0
19,COc1ccc(-c2coc3ccc(-c4nnc(SCc5ccc(OC)c(C(F)(F)F)c5)o4)cc23)cc1,0

row,Compound,%Inh [%]
1,Cl.c1ccc(-c2ccc3c(Nc4ccc5[nH]ncc5c4)ccnc3c2)nc1 [GW440137],0
2,COc1ccc(CNC(=O)NC2CCN(c3ccnc(Nc4ccc(F)cc4)n3)CC2)cc1 [GSK1379788],4
3,Cn1cc(-c2ccc3c(c2)CCN3C(=O)Cc2cccc(Cl)c2)c2c(N)ncnc21 [GSK2606590],0
4,Cl.NC(=O)c1cccc(Nc2nccc(Nc3ccc(Oc4c(Cl)cccc4Cl)c(Cl)c3)n2)c1 [GW659009],0
5,Cc1ccc(F)c(C(=O)Nc2cccc(-c3nn4ccccc4c3-c3ccnc(Nc4cccc(F)c4)n3)c2)c1F [GSK361061],0
6,Cc1occc1-c1ncc(OC[C@@H](N)Cc2c[nH]c3ccccc23)cc1-c1ccc2[nH]nc(C)c2c1.O=C(O)C(F)(F)F [GSK682037],0
7,Cc1cccc(Nc2nc(N[C@H]3CCNC3)ncc2C(N)=O)c1.Cl [GSK2197149],8
8,CN(c1ccc(NC(=O)Nc2cc(C(F)(F)F)ccc2F)cc1)c1ccnc(Nc2ccc(S(N)(=O)=O)cc2)n1 [GW809893],0
9,CNC(=O)c1ccccc1Nc1nc(Nc2ccc(N3CCOCC3)cc2)ncc1Cl.Cl [GSK1576028],51
10,Cl.Cl.NCC(NC(=O)c1cc(-c2ccccc2)c(-c2ccnc3[nH]ccc23)s1)c1ccccc1 (stereo not shown) [GSK1321561],0
11,NCCCC(NC(=O)c1cc(Br)c(-c2ccnc3[nH]ccc23)s1)c1ccccc1.O=C(O)C(F)(F)F.O=C(O)C(F)(F)F (stereo not shown) [GSK1287544],0
12,O=C(Nc1cccc(Oc2ccc3nc(NC(=O)C4CC4)cn3n2)c1)c1ccccc1C(F)(F)F,0
13,Nc1n[nH]c2cnc(-c3ccccc3)cc12 [SB-642124],0
14,CN1CCN(Cc2cccc(-c3ccc4c(Nc5ccc(Oc6ccccc6)cc5)ccnc4c3)c2)CC1 [GW578342],12
15,Nc1ncc(-c2cccnc2)c2scc(-c3ccc4c(c3)CCN4C(=O)Cc3ccccc3)c12 [GSK683281],10
16,O=C(Nc1cccc(-c2nn3ncccc3c2-c2ccnc(Nc3ccccc3)n2)c1)c1c(F)cccc1F [GSK198271],3
17,Cl.c1ccc(-c2ccc3c(Nc4ccc5[nH]ccc5c4)ccnc3c2)nc1 [GW440138],0
18,Cc1ccc(C(=O)Nc2ccc(Nc3ccnc4cc(-c5nccs5)ccc34)cc2O)cc1.Cl [GW494702],0
